Assay results reported in PubChem BioAssay.
Values joined by “and” are separate entries in the source; they are usually repeats but may differ in a detail not shown here. Equal entries are not always repeated. Inconclusive results are not listed. Active and inactive are the calls of the source.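 How the source made its calls, unless noted: active means mean z-score across replicates of 1.96 or higher in either the MELAS or the Rieske mutant cell line; inactive means the rest.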

Columns and labels:
[1] = viability loss in pontine glioma line – cell-based, SU-DIPG-XXV, MIPE5.0, CellTiter-Glo, qHTS, dose response (AID 1347065; cut-off not given, nearly all actives have AC50 up to about 26 µM;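 further: cells exposed to compound for 48 hours before ATP readout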); settings: CellTiter-Glo ATP luminescence
[2] = JHH-DIPG-1 glioma cell viability, MIPE5.0 library, CellTiter-Glo luminescence, qHTS (AID 1347067; cut-off not given, nearly all actives have AC50 up to about 26 µM;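 further: cells exposed to compound for 48 hours before readout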); settings: JHH-DIPG-1 glioma viability, CellTiter-Glo ATP luminescence
[3] = blockers of cellular phospholipid synthesis – cell-based, LOPAC library, screen 4, primary screen (AID 1347384; call rule not given here); settings: animal cells, phospholipid biosynthesis inhibition screen; at 10 µM
[4] = MELAS cybrid and Rieske KO viability enhancers – cell-based, MELAS cybrids, Rieske KO mouse fibroblasts, CellTiter-Glo, primary screen (AID 1508586); settings: low glucose;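 further: z relative to plate mean and SD of compound and empty wells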
[5] = target: NAD(+) hydrolase SARM1 (Homo sapiens) (UniProt Q6SZW1); assay: blocking NAD cleavage by SARM1 SAM-TIR – cell lysate, NAD-Glo luminescence (AID 1508614;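 active means compound whose remaining NAD level is above about 45 nM, limit read from the data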); settings: SAM-TIR HEK293T lysate NADase, at 1 µM, stronger effect = higher value
Chain of NAD(+) hydrolase SARM1 (Homo sapiens) (Q6SZW1 whole entry, looked up, the tested form may be a part): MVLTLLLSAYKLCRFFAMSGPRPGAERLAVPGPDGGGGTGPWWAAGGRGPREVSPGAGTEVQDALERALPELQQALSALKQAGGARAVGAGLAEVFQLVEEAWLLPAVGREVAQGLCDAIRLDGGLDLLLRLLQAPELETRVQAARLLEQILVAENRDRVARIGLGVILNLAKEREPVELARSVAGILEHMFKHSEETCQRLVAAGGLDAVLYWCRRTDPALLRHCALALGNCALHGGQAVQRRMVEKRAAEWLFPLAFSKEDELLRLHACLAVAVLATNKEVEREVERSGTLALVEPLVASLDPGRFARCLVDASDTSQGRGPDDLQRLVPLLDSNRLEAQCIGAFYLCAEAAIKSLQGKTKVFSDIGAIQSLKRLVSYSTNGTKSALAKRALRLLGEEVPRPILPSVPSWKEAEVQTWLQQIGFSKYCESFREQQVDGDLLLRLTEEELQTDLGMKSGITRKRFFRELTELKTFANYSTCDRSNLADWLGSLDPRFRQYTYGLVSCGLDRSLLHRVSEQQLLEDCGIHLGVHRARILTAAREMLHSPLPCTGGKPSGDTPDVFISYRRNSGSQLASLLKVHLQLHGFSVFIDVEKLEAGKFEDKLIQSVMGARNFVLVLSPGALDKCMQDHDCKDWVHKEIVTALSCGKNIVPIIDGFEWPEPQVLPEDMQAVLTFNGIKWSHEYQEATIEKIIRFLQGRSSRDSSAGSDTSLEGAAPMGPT

[6] = target: Mitogen-activated protein kinase 7 (Homo sapiens) (UniProt Q13164); assay: Gal4-ERK5 driven luciferase induction – cell-based, HTS, primary screen (AID 1508626;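 active means luciferase signal above three times the same-plate solvent-only control wells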;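 further: luciferase driven by Gal4-ERK5 fusion binding five Gal4 sites before minimal TATA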); settings: HeLa Gal4-ERK5 transactivation, 18 h, at 5 µM, stronger effect = higher value
Chain of Mitogen-activated protein kinase 7 (Homo sapiens) (Q13164 whole entry, looked up, the tested form may be a part): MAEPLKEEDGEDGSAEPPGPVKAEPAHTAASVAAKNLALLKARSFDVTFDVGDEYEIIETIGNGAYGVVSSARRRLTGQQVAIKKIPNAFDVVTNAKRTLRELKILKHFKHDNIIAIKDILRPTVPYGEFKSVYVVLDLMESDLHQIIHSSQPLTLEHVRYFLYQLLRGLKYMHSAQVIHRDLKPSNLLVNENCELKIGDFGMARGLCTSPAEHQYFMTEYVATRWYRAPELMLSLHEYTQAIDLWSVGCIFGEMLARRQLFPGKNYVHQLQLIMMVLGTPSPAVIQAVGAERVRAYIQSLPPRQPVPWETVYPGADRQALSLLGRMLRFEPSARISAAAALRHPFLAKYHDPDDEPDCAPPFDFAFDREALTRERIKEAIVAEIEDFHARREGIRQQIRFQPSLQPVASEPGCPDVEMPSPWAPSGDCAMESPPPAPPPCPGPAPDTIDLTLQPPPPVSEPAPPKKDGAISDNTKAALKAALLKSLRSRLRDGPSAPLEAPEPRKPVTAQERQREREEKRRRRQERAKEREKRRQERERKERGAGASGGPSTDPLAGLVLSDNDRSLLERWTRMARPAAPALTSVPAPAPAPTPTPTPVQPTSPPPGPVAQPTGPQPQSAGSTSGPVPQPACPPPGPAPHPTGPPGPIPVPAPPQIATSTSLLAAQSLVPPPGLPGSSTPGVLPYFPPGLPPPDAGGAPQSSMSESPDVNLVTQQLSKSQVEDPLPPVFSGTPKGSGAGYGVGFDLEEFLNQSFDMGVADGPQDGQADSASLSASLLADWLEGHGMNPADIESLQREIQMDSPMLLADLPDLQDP

[7] = galactose survival enhancers in mitochondrial complex I cybrids – cell-based, galactose medium, ATP luminescence, primary screen (AID 1645843;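 active means z-score of at least 1.8 in each of two replicates, scored against plate mean and spread of sample wells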;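 further: positive z means more ATP and so rescue of galactose-driven cybrid death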); settings: complex I mutant cybrid cells, 72 h, stronger effect = higher value
[8] = growth inhibition of DIPG cells – cell-based, MIPE4.0 library, CellTiter-Glo luminescence, qHTS (AID 1347066; cut-off not given, nearly all actives have AC50 up to about 30 µM;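 further: cells exposed to compound for 48 hours before readout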); settings: SU-DIPG-VI viability, CellTiter-Glo ATP luminescence
[9] = growth inhibition of DIPG cells – cell-based, MIPE5.0 library, qHTS (AID 1347068; cut-off not given, nearly all actives have IC50 up to about 30 µM); settings: SU-DIPG-XXV viability
[10] = viability loss with induced miR-34 in A549 – imaging, A549 dox-inducible miR-34, nuclei and caspase counts, primary screen (AID 1347080;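 active means compounds whose cell count with miR-34 switched on is under 0.7 times the count with it off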); settings: A549 miR-34 inducible, Hoechst nuclei count, 48 h
[11] = chitosan synthesis blockers in C. neoformans – flow cytometry, Cibacron Brilliant Red staining (AID 1347148; call rule not given here;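 further: compound exposure lasted three days at 37 degrees C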); settings: Cryptococcus neoformans chitosan, stronger effect = lower value; at 10 µM unless noted
[12] = MELAS cybrid survival, CellTiter-Glo 48 h, stronger effect = higher value
[13] = Rieske KO mouse fibroblast survival, CellTiter-Glo 72 h
[14] = stronger effect = lower value, cell number ratio, induced over uninduced
[15] = measured here: relative caspase fold change +Dox/-Dox
[16] = measured here: total cells with miR-34 induction, stronger effect = lower value
[17] = measured here: total cells without miR-34 induction

O=C1CCc2cc(OCCCCc3nnnn3C3CCCCC3)ccc2N1
outcome [1]: inactive
outcome [2]: inactive
outcome [3]: inactive
z-score [4, 12]: -0.457 (inactive) and 0.645 (inactive)
z-score [4, 13]: 0.52 and 0.278
remaining NAD [5]: 10 nM (inactive)
luciferase signal [6]: 96 AU (inactive)
z-score [7]: -1.27 (inactive) and -0.71 (inactive)

CC(C)(Sc1cc(C(C)(C)C)c(O)c(C(C)(C)C)c1)Sc1cc(C(C)(C)C)c(O)c(C(C)(C)C)c1
outcome [8]: inactive
outcome [9]: inactive
fold change [10, 14]: 0.81 (inactive) and 0.886 (inactive) and 0.877 (inactive)
fold change [10, 15]: 1.96 and 0.704 and 3.16
cell count [10, 16]: 8410 and 8070 and 11000
cell count [10, 17]: 10400 and 9110 and 12500
z-score [4, 12]: -0.245 (inactive) and 0.14 (inactive)
z-score [4, 13]: -0.773 and -0.118
remaining NAD [5]: 10 nM (inactive)
luciferase signal [6]: 40 AU (inactive)

Cc1cn([C@H]2C=C[C@@H](CO)O2)c(=O)[nH]c1=O
outcome [8]: inactive
fold change [10, 14]: 0.956 (inactive) and 1.02 (inactive)
fold change [10, 15]: 1.47 and 1.86
cell count [10, 16]: 8230 and 8880
cell count [10, 17]: 8610 and 8700
outcome [3]: inactive
z-score [4, 12]: 0.426 (inactive)
z-score [4, 13]: -0.562
remaining NAD [5]: 21 nM (inactive)
z-score [7]: 0.32 (inactive) and 1.07 (inactive)

CC(C)(C)NC(=O)[C@@H]1CN(Cc2cccnc2)CCN1C[C@@H](O)C[C@@H](Cc1ccccc1)C(=O)N[C@H]1c2ccccc2C[C@H]1O
AC50 [8]: 20.9 µM (active)
z-score [4, 12]: -0.264 (inactive)
z-score [4, 13]: 0.0624

COC(=O)Nc1nc2ccc(S(=O)c3ccccc3)cc2[nH]1 (stereo not given)
outcome [8]: inactive
fold change [10, 14]: 1 (inactive) and 0.95 (inactive) and 1.02 (inactive)
fold change [10, 15]: 0.565 and 3.46 and 0.832
cell count [10, 16]: 5070 and 6690 and 5080
cell count [10, 17]: 5050 and 7040 and 4970
z-score [4, 12]: -0.274 (inactive) and -0.559 (inactive) and -0.178 (inactive)
z-score [4, 13]: 0.754 and 0.142 and 0.645
remaining NAD [5]: 10 nM (inactive)
z-score [7]: -0.185 (inactive)

O=C(O)c1cccnc1Nc1cccc(C(F)(F)F)c1
outcome [8]: inactive
fold fluorescence [11]: 3.63 [at 177.2 µM] (inactive)
outcome [3]: inactive
z-score [4, 12]: -0.334 (inactive) and -0.267 (inactive) and 0.0798 (inactive)
z-score [4, 13]: -0.307 and -0.187 and -0.378
remaining NAD [5]: 10 nM (inactive)
luciferase signal [6]: 60 AU (inactive)
z-score [7]: -0.15 (inactive) and 0.22 (inactive)

CC(C)NCC(O)COc1ccc(COCCOC(C)C)cc1 (stereo not given)
outcome [8]: inactive
outcome [3]: inactive
z-score [4, 12]: -0.423 (inactive) and -0.586 (inactive)
z-score [4, 13]: 0.385 and -0.329
remaining NAD [5]: 10 nM (inactive)
luciferase signal [6]: 84 AU (inactive)
z-score [7]: 0.495 (inactive) and 0.79 (inactive) and 0.73 (inactive)

COc1ccc2c(c1)c(CC(=O)OCC(=O)O)c(C)n2C(=O)c1ccc(Cl)cc1
outcome [8]: inactive
fold change [10, 14]: 0.914 (inactive) and 0.85 (inactive) and 0.854 (inactive)
fold change [10, 15]: 1.04 and 0.882 and 1.4
cell count [10, 16]: 8990 and 8100 and 8980
cell count [10, 17]: 9840 and 9530 and 10500
z-score [4, 12]: -0.366 (inactive) and 0.477 (inactive) and -0.419 (inactive)
z-score [4, 13]: 0.51 and 0.248 and -0.275
remaining NAD [5]: 10 nM (inactive)
luciferase signal [6]: 52 AU (inactive)
z-score [7]: 0.565 (inactive)
